From PubChem BioAssay
Sampled rows, rich in hits. Any-hit rate of the full collection: about 31%.
CYP2C9 activ = activators of human CYP2C9 | AID 1024 | activation factor at 5 µM | 96,000 tested, 1.4% active | recombinant CYP2C9, luciferin-H conversion, luminescence; stronger effect = higher value; factor 1 = untreated enzyme, 0 = blocked;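 active = activation factor of 2 or more for CYP2C9 at a 5 µM dose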;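 note: 0 = sulfaphenazole-blocked wells and 1 = vehicle-only wells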
CYP2C19 activ = increases human CYP2C19 enzyme activity; P33261; recombinant CYP2C19, luciferin-H EGE luminescence; stronger effect = higher value; 0 = fully inhibited enzyme, 1 = untreated enzyme; AID 1025; 96,000 tested, under 10 active; activation factor at 5 µM;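 active = activation factor of at least 2 at 5 µM in the primary screen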;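 note: 0 = wells with 2.5 mM tranylcypromine and 1 = vehicle-only wells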
Target sequence (P33261 whole entry, looked up): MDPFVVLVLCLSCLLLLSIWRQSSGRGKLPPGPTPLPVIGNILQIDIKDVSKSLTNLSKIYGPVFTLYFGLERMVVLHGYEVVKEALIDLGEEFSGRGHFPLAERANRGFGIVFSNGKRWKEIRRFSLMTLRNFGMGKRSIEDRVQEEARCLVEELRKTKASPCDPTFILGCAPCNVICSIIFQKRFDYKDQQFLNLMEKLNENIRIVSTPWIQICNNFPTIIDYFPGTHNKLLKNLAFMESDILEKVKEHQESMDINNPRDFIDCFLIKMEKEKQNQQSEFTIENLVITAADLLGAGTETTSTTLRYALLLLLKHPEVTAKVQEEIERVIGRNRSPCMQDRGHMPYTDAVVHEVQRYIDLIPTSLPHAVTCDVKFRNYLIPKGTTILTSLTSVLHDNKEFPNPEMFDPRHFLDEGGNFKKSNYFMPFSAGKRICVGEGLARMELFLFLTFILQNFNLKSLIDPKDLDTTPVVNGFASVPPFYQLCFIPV
CYP2C9 inhib = blocks human cytochrome P450 2C9. P11712. CYP2C9 Supersomes, luciferin-H conversion, luminescence. inhibition, % at 5 µM. 96,000 tested, 20% active. AID 777;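 active = blocking of liver enzyme CYP2C9 beyond about 50% at 5 µM, limit read from the data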
CYP2C19 inhib = inhibitors of human CYP2C19; P33261; CYP2C19 Supersomes, luciferin-H EGE luminescence, 30 min; inhibition, % at 5 µM; 96,000 tested, 21% active;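 active = CYP2C19 inhibition above a set limit at 5 µM in the primary screen, cut at about 50% in these data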;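 note: plate controls were negative control wells for no effect and 2.5 mM tranylcypromine positive control for full effect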
PLAP activator = human PLAP activation; P05187; purified PLAP enzyme, luminescent substrate read-out; stronger effect = higher value; activation fold at 20 µM; 96,000 tested, 1.2% active; AID 696; in the data active = activation fold above about 2
* = called active by the depositor; . = no result shown.

SMILES | CYP2C9 activ | CYP2C19 activ | CYP2C9 inhib | CYP2C19 inhib | PLAP activator
COc1ccc(OC)c(/C=N/N(C)c2ccccc2)c1 | 0.4 | 0.3 | 55.5* | 66.6* | 1.5
CCN(CC)C(=O)C1=C(C)Nc2nnnn2C1c1cccnc1 (stereo not given) | 1 | 1.1 | 2.6 | -10.9 | 0.9
Cc1ccc(C)n1-n1c(C)nc2sc3c(c2c1=O)CCCCC3 | 0.9 | 0.9 | 8.4 | 10.8 | 0.9
CCCOc1ccc(-c2nc(C#N)c(NCC3CCCO3)o2)cc1 (stereo not given) | 0.8 | 1 | 23.0 | 3.5 | 0.9
C/C(CC(=O)Nc1ccccn1)=N\NC(=O)C(=O)Nc1cccc(Cl)c1C | 0.8 | 0.9 | 22.0 | 7.8 | 1
Cc1ccc(NC(=S)NCCC(c2ccccc2)c2ccccc2)c(C)c1 | 0.4 | 0.4 | 58.8* | 61.2* | 1.4
CCS(=O)(=O)N1CCN(Cc2nc3ccccc3c(=O)[nH]2)CC1 | 0.9 | 1 | 6.2 | 3.2 | 1.1
CS(=O)(=O)c1cccc(C(=O)NCc2ccccc2)c1 | 0.8 | 0.7 | 15.0 | 33.9 | 1.2
Cc1ccc(C(=O)COC(=O)CNS(=O)(=O)c2ccccc2)cc1[N+](=O)[O-] | 1.1 | 0.9 | -5.3 | 6.3 | 1.1
Cc1nc(SC2C=CS(=O)(=O)C2)n[nH]1 (stereo not given) | 1 | 1 | 1.2 | 0.6 | 0.9
CCc1ccc(/C=C\C(=O)N2CCc3ccccc3C2)cc1 | 0.8 | 0.8 | 17.9 | 17.4 | 0.8
c1ccc(-n2c(SCC3CCCCO3)nnc2-c2cccs2)cc1 (stereo not given) | 0.8 | 0.9 | 21.0 | 11.9 | 1.1
Cc1ccc(N(C(=O)c2cccs2)C2C=CS(=O)(=O)C2)cc1 (stereo not given) | 1 | 0.8 | -2.8 | 15.6 | 0.9
COCCn1nnnc1C(C(C)C)N(Cc1ccccc1)Cc1cc2cc(OC)ccc2[nH]c1=O (stereo not given) | 0.2 | 0.2 | 83.7* | 76.6* | 1.8
O=C(CCNS(=O)(=O)c1cccc2nsnc12)N1CCN(c2ccccn2)CC1 | 0.8 | 0.3 | 23.1 | 66.1* | 1.5
Cc1ccc(C(=O)Nc2oc(-c3ccccc3)cc2C#N)cc1 | 1 | 0.9 | 2.3 | 13.1 | 1.3
CC(=O)c1sc(N)c(C(=O)OC(C)C)c1C | 0.6 | 0.2 | 44.6 | 79.8* | 1
COC(=O)c1ccc(Cl)c(NC(=O)c2ccc(-c3ccccc3)cc2)c1 | 1.8 | 1 | -82.5 | -2.4 | 1
CC(NC(=O)Cc1cccs1)C(c1cccs1)N1CCN(c2ccccc2F)CC1 (stereo not given) | 0.5 | 0.6 | 53.9* | 38.5 | 0.9
CCNC(=O)COc1ccc(-c2ccccc2)cc1 | 0.7 | 0.4 | 29.3 | 61.9* | 1.1
CCN(CCCNS(=O)(=O)c1ccc2c(c1)oc(=O)n2C)c1cccc(C)c1 | 1.3 | 0.4 | -26.7 | 58.8* | 1.1
CCOc1ccc(CNC(=O)C2CCN(S(=O)(=O)N3CCCC3)CC2)cc1OC | 1 | 1.1 | 2.4 | -6.5 | 1.1
Cc1ccc(C2=N/C(=C/c3cccs3)C(=O)N2Nc2ccccc2)cc1 | 0.9 | 1 | 12.4 | -3.1 | 0.8
O=C(Cn1cc(C(=S)N2CCOCC2)c2ccccc21)N1CCOCC1 | 1 | 1.1 | 1.2 | -10.3 | 0.9
CC1CCN(S(=O)(=O)c2ccc(S(=O)(=O)NCc3ccccc3)cc2)CC1 | 1 | 1 | -4.0 | -1.7 | 0.8
SMILES | CYP2C9 activ | CYP2C19 activ | CYP2C9 inhib | CYP2C19 inhib | PLAP activator
CS(=O)(=O)c1cc([N+](=O)[O-])c(Sc2nc3ccccc3[nH]2)c([N+](=O)[O-])c1 | 0.9 | 0.3 | 12.2 | 68.8* | 1
COc1ccc(NS(=O)(=O)c2ccc3c(c2)oc(=O)n3C)c(OC)c1 | 0.7 | 0 | 29.6 | 96.3* | 1
N#Cc1nc(Cc2cccc3ccccc23)oc1NCC1CCCO1 (stereo not given) | 0.3 | 0.2 | 71.8* | 83.6* | 1.5
O=C(Nc1ccc(Cl)c(C(F)(F)F)c1)C1CCCN(S(=O)(=O)c2cnc[nH]2)C1 (stereo not given) | 0.1 | 0.1 | 93.8* | 93.3* | 1.4
Cc1[nH]c(=O)[nH]c(=O)c1CSc1nnc(CCCCCNC(=O)OC(C)(C)C)o1 | 1 | 1 | -4.6 | 2.1 | 1
N/C(=N\c1nc2c(c(=O)[nH]1)CCC2)Nc1ccccc1C(F)(F)F | . | . | . | . | 1
CCCOc1ccc(C2C(C(=O)c3ccco3)=C(O)C(=O)N2CCCn2ccnc2)cc1 (stereo not given) | 0.4 | 0.7 | 60.6* | 25.2 | 1.5
O=C(NCc1ccco1)c1cccc(-c2nnc(-c3ccccc3)o2)c1 | 0.2 | 0.3 | 82.5* | 71.1* | 0.8
S=C(NCCC(c1ccccc1)c1ccccc1)Nc1cccc(Cl)c1 | 0.2 | 0.2 | 81.2* | 80.8* | 1.4
CCCOc1ccc(CC(=O)NCc2ccco2)cc1OC | 0.6 | 0.4 | 43.2 | 62.8* | 1.3
Cc1ccc(C(=O)N2CCN(c3cccc(Cl)c3)CC2)cc1C | 1.3 | 0.3 | -31.8 | 70.7* | 1.6
O=C1Nc2ccccc2C1(c1ccccc1)c1ccccc1 | 0.3 | 0.3 | 73.9* | 71.6* | 0.9
CSc1nnc(Cc2sc(-c3ccccc3)nc2-c2ccccc2)o1 | 0 | 0.1 | 99.7* | 88.9* | 1.9
O=C(Nc1nncs1)C1(c2ccccc2)CCCC1 | 0.6 | 1 | 40.7 | 4.9 | 0.9
COc1ccccc1NC(=O)CCC(=O)Nc1ccccc1OC | 3.1* | 0.9 | -209.5 | 7.4 | 0.8
CCOc1nc(C)ccc1-c1noc(-c2ccccn2)n1 | 1.1 | 1.1 | -11.4 | -8.4 | 1
O=C(CN1CCOCC1)NC1C2CC3CC(C2)CC1C3 (stereo not given) | 1.1 | 1.1 | -9.9 | -8.4 | 1.1
CN(CCNC(=O)Cn1c(=O)sc2ccccc21)Cc1ccccc1 | 1.1 | 0.6 | -10.1 | 40.2 | 1.4
Cc1ccccc1Cn1nc(C)c(NC(=O)c2noc3c2CCc2ccccc2-3)c1C | 0.2 | 0.4 | 78.7* | 57.5* | 1.4
O=C(/C=C\Nc1ccc2c(c1)OCO2)c1ccccn1 | 0.7 | 0.4 | 31.0 | 57.1* | 1
Cc1ccc(NC(=O)CCC(=O)OCCCC(F)(F)C(F)(F)F)cc1 | 0.7 | 0.7 | 27.6 | 26.7 | 1
O=C(c1ccccc1)N(Cc1ccccc1)c1ccccn1 | 0.7 | 0.4 | 32.7 | 57.3* | 0.8
COc1ccccc1NC(=O)CN1CCN(CC(=O)Nc2ccc(F)cc2)CC1 | 0.7 | 0.1 | 26.2 | 87.7* | 1.5
S=C(c1ccc(-c2ccc(Cl)cc2Cl)o1)N1CCCCC1 | 0.3 | 0.4 | 72.3* | 62.0* | 0.9
COc1cc(OC)cc(C(=O)NCc2n[nH]c(=S)n2-c2ccccc2)c1 | 0.8 | 0.4 | 16.9 | 64.4* | 1
COCCCNC(=O)Nc1ccc(F)cc1F | 1.1 | 1 | -6.9 | -0.2 | 0.9
CCCc1nn2c(=O)c(C(c3cccc(Cl)c3)c3c(O)nc4sc(CCC)nn4c3=O)c(O)nc2s1 | 0.9 | 1 | 12.5 | 4.5 | 1
NNC(=O)CNC(c1ccccc1)c1cc(Br)ccc1NC(=O)c1ccccc1Br (stereo not given) | 0.4 | 0.6 | 58.2* | 38.3 | 1.7
CS(=O)(=O)c1nc(-c2ccc(Br)cc2)cc(-c2ccccc2)c1C#N | 0.3 | 0.4 | 73.2* | 57.2* | 0.9
